# Source: PubChem BioAssay (National Center for Advancing Translational Sciences (NCATS))
# Shiga toxin inh = Shiga toxin inhibition. Vero cells, Shiga toxin protein synthesis inhibition reporter. inhibition, % at 38.7 µM. 290,000 compounds, 9.2% hits; in the data active = inhibition mostly above about 28%, no sharp cut-off; inactive = mostly below about 43%; also: 0% is about no effect
# Pf growth 48h = inhibits P. falciparum growth in the first generation, 48 h | 310,000 compounds, 5.9% hits | P. falciparum luciferase growth in erythrocytes, 48 h | Potency, µM (top dose mostly 28.7 µM), without a hit: at the highest dose activity change, negative = inhibition, usual class: inhibitors; also: potency is read from the fitted curve at half-maximal effect; % is scaled to controls: 0 for no effect and ±100 for the full control effect
#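 Luciferase-expressing parasites in RBCs, 2% Hct / 0.1% parasitemia final; RPMI 1640 + 0.5% Albumax; 37 C, 5% CO2, one generation; luminescence read-out, lower signal = inhibition.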
# Cycloheximide cs = counter-screen for Shiga toxin inhibitors: cycloheximide protein synthesis inhibition; AID 2314; max response, %; cell reporter, cycloheximide protein synthesis inhibition counterscreen; 300,000 compounds, 12% hits; in the data active = max response mostly above about 13%, no sharp cut-off; inactive = mostly below about 14%; also: read at 38.3 µM for the half of the compounds with a filed dose; 0% is about no effect
# Pf growth 96h = P. falciparum growth inhibition at 96 hour, primary screen for plastid delayed-death inhibitors. P. falciparum luciferase reporter growth, 96 h. Potency, µM (titrated, usually from 28.7 µM), without a hit: top-dose activity change, negative = inhibition, most hits filed as inhibitors. 320,000 compounds, 6.9% hits; also: potency is read from the fitted curve at half-maximal effect; % is scaled to controls: 0 for no effect and ±100 for the full control effect
#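 Erythrocytes infected with luciferase-expressing P. falciparum were dispensed at 2% hematocrit and 0.05% parasitemia (final), then incubated with compounds 96 hours at 37 C in 5% CO2. Luminescence after detection reagent addition reported growth.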
# * hit, by the source's call; ? = inconclusive; . = no result shown; [ ] = another dose, or the depositor's remark. Sampled rows, rich in hits. Any-hit rate of the full collection: about 21%. Unless noted, calls follow the shape of the dose curve; as a rule, active = well fitted inhibition curve with a large enough effect; inconclusive = small, poorly fitted or top-dose-only effect, or another doubt; inactive = no such curve, though single readings can be large or run the other way.
SMILES,Shiga toxin inh,Pf growth 48h,Cycloheximide cs,Pf growth 96h
O=C(c1ccc2c(Cl)c3c(nc2c1)CCCC3)N1CCN(c2ccc(F)cc2)CC1,-9,3%,-1,?
O=C(Nc1cccc(S(=O)(=O)N2CCCCC2)c1)c1ccc2c(=O)n3c(nc2c1)CCCCC3,-13,?,6,13µM*
COc1ccc(-c2ccccc2)cc1NCc1ccc(OC)c(OC)c1,-6,24%,8,62%
O=C(CCSCc1ccccc1F)NCCc1ccccc1,21,26%,17*,?
O=C(CC1C(=O)NCCN1C(=O)c1ccc([N+](=O)[O-])cc1)Nc1ccc(F)cc1 (stereo not drawn),-5,-14%,2,7%
CCCCNC(=O)c1ccc2c(c1)ncn2C1CCCC1,65,.,34*,?
O=C(Cc1cccc(C(F)(F)F)c1)NCC(=O)Nc1cc(Cl)ccc1Cl,14,6%,4,25%
O=C(CSc1nncs1)Nc1ccc(Cl)cc1C(F)(F)F,.,3%,.,9%
CC(C(=O)N1CCc2ccccc21)N1CCc2ccccc2C1 (stereo not drawn),11,?,0,9.3µM*
N#C/C(=C\c1c(N2CCN(c3ccccc3)CC2)nc2ccccn2c1=O)S(=O)(=O)c1ccccc1,-9,-5%,-4,?
Cc1ccc(N2CC(NS(=O)(=O)c3cccs3)CC2=O)cc1 (stereo not drawn),.,-13%,.,2%
COc1ccccc1-c1nc(-c2ccc(Br)o2)no1,146*,.,97*,?
O=C(N/N=C/c1cccnc1)C1CCCCC1,-3,6%,23,19%
COc1ccc(N=C(C)C2=C(O)COC2=O)cc1,20,.,3,0.33µM*
COc1ccc(-c2n[nH]c(=S)n2-c2ccc(Br)cc2)cc1OC,-9,4%,1,6%
Cc1ccc(S(=O)(=O)N2CCN(S(C)(=O)=O)C2C)cc1 (stereo not drawn),.,-4%,.,2%
COc1c(C)cc(C(=O)C2CCCN(Cc3ccc(Oc4ncccn4)cc3)C2)cc1C (stereo not drawn),-10,?,1,-29%
CN(C)C(=O)c1ccc(-n2cnc3ccccc3c2=O)cc1,18,-18%[5.75 µM],-1,12µM*
CC(C)[C@@]1(NC(=O)[C@H]2CC3c4cccc5[nH]cc(c45)C[C@H]3N(C)C2)O[C@@]2(O)C3CCCN3C(=O)[C@@H](Cc3ccccc3)N2C1=O (stereo partly drawn),.,1.5µM*,.,8.5µM*
COc1cc2cnc(-c3ccccc3)c(-c3ccc([N+](=O)[O-])cc3)c2cc1OC,.,7%,.,?
CC(NC(=O)CN1CCN(c2ccccc2F)CC1)c1ccccc1 (stereo not drawn),-7,-5%,1,?
COc1ccccc1Nc1nc(-c2sc(N)nc2C)cs1,12,-22%,14*,?
COc1cccc(C2=NOC(C(=O)NCc3ccccc3)C2)c1 (stereo not drawn),23,-2%,13,4.1µM*
O=C(Nc1ccc2c(c1)OCCO2)c1ccc(S(=O)(=O)N2CCCCC2)cc1,64,?,33*,-9%
O=C(Nc1ccccc1)c1cc(S(=O)(=O)N2CCOCC2)cs1,-18,.,-1,7%
SMILES,Shiga toxin inh,Pf growth 48h,Cycloheximide cs,Pf growth 96h
CN(C)C(CNC(=S)Nc1ccc(Cl)cc1)c1cccnc1 (stereo not drawn),-8,-8%,-3,?
Cc1csc(Nc2ccccc2C(F)(F)F)n1,39,37%,21*,109%
CC(=O)O[C@H]1C(=O)[C@@]2(C)[C@H]([C@H](OC(=O)c3ccccc3)[C@]3(O)C[C@H](OC(=O)[C@H](O)C(NC(=O)c4ccccc4)c4ccccc4)C(C)=C1C3(C)C)[C@]1(OC(C)=O)CO[C@@H]1C[C@@H]2O (stereo partly drawn),1,0.1µM*,2,0.074µM*
O=C(c1cc2ccccc2o1)N1CCN(c2ccccn2)CC1,-15,4.7µM*,-1,13µM*
O=C(NC1CN2CCC1CC2)c1ccc(-c2ccc([N+](=O)[O-])cc2)o1 (stereo not drawn),9,1.7µM*,8,?
COc1cccc(-n2nnc3c(=O)n(Cc4c(F)cccc4Cl)cnc32)c1,-3,8%,-4,9.3µM*
CCCCn1c(N)c(N(CCOC)C(=O)C2CCN(c3ncnc4sc(C)c(C)c34)CC2)c(=O)[nH]c1=O,.,12µM*,.,12µM*
CCN(CC)c1nc(SCCOC(=O)Nc2ccccc2)nc(N(CC)CC)n1,29,?,16*,10µM*
CC(C)C1(C)C(=O)N=C2c3ccccc3C(=O)N21 (stereo not drawn),-18,3%,-3,12µM*
CCOC(=O)N1CCN(CC(=O)N2c3ccccc3CCc3ccccc32)CC1,14,5%[5.75 µM],-2,?
CCCC(=O)N(CCN1CCOCC1)c1nc2cc(C)c(C)cc2s1,91*,149%,51*,88%
